The record followed here is PubChem BioAssay AID493191 (Broad Institute, 2011).

Out of some 1,300 compounds screened, about 330 (25%) were called active. The rule behind the calls is not given here. Only a sample is shown. Entries that show only a call come without a potency. Potency and affinity values are given separately.

The nature of this experiment: growth inhibition of MALME3 cells – cell-based, CellTiter-Glo, cherry-picked, orthogonal assay for MITF inhibitor project, dose response (AID 493191). To be noted: MALME3 melanoma viability, CellTiter-Glo luminescence, 24 h; series mostly up to 35 µM. A general note: Cellular ATP, detected with luciferase, serves as a proxy for viable cell number.
As for `Nc1c(-c2ccc(Cl)cc2)nnn1-c1ccccc1`, the molecule was classed as inactive.

Regarding `CCSc1nc2c(cnn2-c2ccccc2)c(=O)n1N`, the outcome was inactive.

In the case of `COc1cc2c(cc1OC)C(SC)=NC1(CCCC1)C2`, the molecule was classed as inactive.

Turning to `CN(C)c1ccc(/C=C(\C#N)c2ccccn2)cc1`, the call was inactive.

As for `Cc1ccccc1Cn1c(=N)n(CC(=O)c2ccc([N+](=O)[O-])cc2)c2ccccc21`, the call was inactive.

As for `O=C(/C=C/NNC(=O)c1ccccc1)c1ccc([N+](=O)[O-])cc1`, the molecule was called inactive.

`O=C(C[n+]1cccc2ccccc21)c1ccc([N+](=O)[O-])cc1`: the molecule was called inactive.

Take `Cc1ccccc1C(=O)O/N=C(\N)c1ccc([N+](=O)[O-])cc1`: the outcome was inactive.

Turning to `N=c1n(CC(=O)c2ccc([N+](=O)[O-])cc2)c2ccccc2n1Cc1ccccc1Cl`, the call was inactive.

`CCN1CCN(/C=N/c2nc3c(s2)CCCC3)CC1`: the call was inactive.

As to `CC(Oc1cccc(Br)c1)C(=O)NNC(=O)c1ccccn1` (configuration not stated), the result was inactive.

`Cc1cnn(C(=S)NCCc2ccccc2)c1`: the result was inactive.

`O=C(Cn1cnc2c(oc3ccccc32)c1=O)c1ccccc1`: the call was inactive.

`CCCCOC(=O)c1[nH]c(C)c(C(=O)OC)c1C`: the outcome was inactive.

For the molecule `CCOC(=O)c1c(NC(C)=O)sc2c(OCC(O)CNC(C)(C)C)c(Br)ccc12` (configuration not stated), the outcome was inactive.

With `CC(/C=N/NC(=O)c1cc(-c2ccncc2)nc2ccccc12)=C\c1ccco1`, the molecule was classed as inactive.

`O=C(CCC1CCCN(C(=O)c2cc3ccccc3o2)C1)NCc1ccc(F)c(F)c1` (configuration not stated): the call was inactive.

Take `COC(=O)[C@@H](C)NC(=O)c1ccc2oc(CCc3ccccc3)nc2c1`: the result was inactive.

Turning to `COC(=O)[C@@H]1C[C@]2(OC(=O)c3ccccc3)C=CC(=O)C[C@@H]2N1C(=O)OCc1ccccc1`, the molecule was called inactive.

In the case of `O=C1CN(c2ccccc2)C(=S)N1C(=O)c1ccccc1`, the molecule was called inactive.

Turning to `COc1ccc2oc3ccc(OC)cc3c(=O)c2c1`, the result was inactive.

Take `Cc1cc(C(=O)CCl)c(C)n1CCc1ccc(F)cc1`: the outcome was inactive.

Regarding `Cc1cc(-n2c(C)cc(C(=O)CCl)c2C)no1`, the outcome was inactive.

As to `Cc1cc(C(=O)COc2cccnc2[N+](=O)[O-])c(C)n1-c1ccccc1`, the call was inactive.

For the molecule `COC(=O)c1ccc(-n2c(C)cc(C(=O)CCl)c2C)cc1`, the outcome was inactive.

Consider `CC(C)(C)c1ccc(-c2noc(CCC(=O)NCC3CCCO3)n2)cc1` (configuration not stated), for which the result was inactive.

On to `Cc1cc(NCCCn2ccnc2)n2ncc(-c3ccccc3)c2n1`, for which the outcome was inactive.

Turning to `O=C(NCc1ccco1)c1ccc(COCC(F)(F)F)cc1`, the molecule was called inactive.

For the molecule `COc1ccc(S(=O)(=O)Nc2ccc(O)c3ccccc23)cc1`, the molecule was called inactive.

Take `O=[N+]([O-])c1ccccc1OCCOc1ccccc1[N+](=O)[O-]`: the outcome was inactive.

Turning to `CCOc1ccc(/C=C2\SC(=S)N(CCC(=O)O)C2=O)cc1`, the outcome was inactive.

As for `CCOC(=O)CSC1=NC(=O)/C(=C\c2ccc(OC(C)=O)cc2)S1`, the molecule was called inactive.

As to `CCOC(=O)c1sc(NC(=O)Nc2ccc(Cl)cc2)nc1C`, the outcome was inactive.

As for `CCOC(=O)CSc1nc2cc(OCC)ccc2cc1C#N`, the result was inactive.

On to `COc1ccc(CNC(=O)CN2C(=O)C3C4C=CC(C4)C3C2=O)cc1` (configuration not stated), for which the result was inactive.

Regarding `CC(C)(C)c1ccc(-c2cc(N)n[nH]2)cc1`, the outcome was inactive.

As to `COCCn1c(C)cc(C(=O)CSc2nnc(C)s2)c1C`, the molecule was called inactive.

In the case of `COc1ccc(CCC(=O)N2CCc3ccccc32)cc1`, the result was inactive.

With `O=C(CCl)N1c2ccccc2CCc2ccccc21`, the molecule was called inactive.

Regarding `CC(=O)c1sc(N/N=C\c2ccc(N(C)C)cc2)nc1C`, the molecule was called inactive.

For the molecule `COc1cccc(C(=O)Nc2ccc3c(cc2=O)[C@@H](NC(C)=O)CCc2cc(OC)c(OC)c(OC)c2-3)c1`, the call was inactive.

`O=C1c2ccccc2C(=O)N1CCOc1ccccc1`: the call was inactive.

For `O=C(/C=C/c1cccc([N+](=O)[O-])c1)n1cnc2ccccc21`, the molecule was called inactive.

On to `Cc1nc2ccccn2c1C(=O)/C=C/c1cccc([N+](=O)[O-])c1`, for which the outcome was inactive.

`CCOC(=O)C(=Cc1ccc(-n2ccnc2)cc1)C(=O)OCC`: the molecule was called inactive.

As for `CC(=O)c1ccc(Sc2nnnn2-c2ccccc2)c([N+](=O)[O-])c1`, the result was inactive.

Turning to `Cc1ccc(-n2ncc3c(SCC(N)=O)ncnc32)cc1C`, the molecule was called inactive.

For `CCOc1ccc2cc(C#N)c(SCC(=O)OC)nc2c1`, the molecule was classed as inactive.

Take `Cc1cc(C)cc(NS(=O)(=O)c2ccc3c(c2)c(=O)n(C)c(=O)n3C)c1`: the molecule was classed as inactive.

As to `N#Cc1cnn2cc(CCN3CCOCC3)c(-c3ccc(F)cc3)nc12`, the molecule was called inactive.

`Cc1cc(Cl)ccc1OCCCC(=O)N1CCOCC1`: the call was inactive.

On to `O=C(Cn1nnc(-c2ccccc2Cl)n1)N1CCCCC1`, for which the molecule was classed as inactive.

For the molecule `O=C(CCCc1ccccc1)N1CCN(C2CCCCC2)CC1`, the call was inactive.

Take `Cc1ccc(C(=O)c2cccc(N)c2)cc1C`: the molecule was called inactive.

Take `CC(C)(C)c1ccc(C(=O)N2CCCCCC2=O)cc1`: the call was inactive.

For `O=C(CSCc1c(F)cccc1F)Nc1ccccc1`, the outcome was inactive.

`CC(C)(C)OC(=O)N1CCN(C(=O)c2nc[nH]c2C(=O)N2CCN(c3ccccc3)CC2)CC1`: the molecule was called inactive.

In the case of `Cc1ccsc1C(=O)OCC(=O)Nc1sccc1C(N)=O`, the result was inactive.

`CCCCC(=O)N/C(N)=N/c1nc2ccccc2o1`: the outcome was inactive.

`Cc1c(Cl)c([N+](=O)[O-])nn1Cc1ccc(C(=O)N/N=C\c2cc(Cl)ccc2O)o1`: the outcome was inactive.

As to `O=C(N/N=C/c1ccccn1)c1cc([N+](=O)[O-])cc([N+](=O)[O-])c1`, the molecule was classed as inactive.

As for `O=C(c1ccc([N+](=O)[O-])s1)N1CCN(c2ccccn2)CC1`, the result was inactive.

Consider `O=C(O)c1cc2ccccc2c(N=Nc2cccnc2)c1O`, for which the molecule was classed as inactive.

On to `CN(C)S(=O)(=O)c1cccc(NC(=O)CSc2nc3c(cc2C#N)C(=O)CC(C)(C)C3)c1`, for which the call was inactive.

With `O=C(c1nnsc1S(=O)(=O)c1ccc(Cl)cc1)N1CCOCC1`, the molecule was called inactive.

Consider `Nc1ccc(-c2nc3ccc(C(=O)O)cc3s2)cc1`, for which the outcome was inactive.

With `OCC1CCCC(n2cnc3c(=S)nc[nH]c32)O1` (configuration not stated), the molecule was called inactive.

`CCN1CCN(CCCNC(=O)c2ccc3c(Cl)c4c(nc3c2)CCCC4)CC1`: the call was inactive.

On to `CCN1CCCC1CNC(=O)c1ccc2c(c1)NC(=O)/C(=C\c1ccc(OC)c(OC)c1)S2` (configuration not stated), for which the molecule was classed as inactive.

As to `CCCC1=Nc2cc(C(=O)NCCN3CCCC3)ccc2Sc2ccccc21`, the outcome was inactive.

On to `COc1cccc(/C=C2/Sc3ccc(C(=O)NCCN4CCCC4)cc3NC2=O)c1`, for which the molecule was called inactive.

In the case of `Cc1cccc(/C=C2/Sc3ccc(C(=O)NCCN4CCCC4)cc3NC2=O)c1`, the outcome was inactive.
